The record followed here is PubChem BioAssay AID1159506 (National Center for Advancing Translational Sciences (NCATS), 2015).

The full ranking holds about 59,000 sequences; the median of the read-out is about -0.00055, and the lowest 2% start at about -2. This is one part of a sample in which the lowest values are shown more often than they occur.

A short description of this experiment: Identification of proteins required for the processing of the EWS-FLI1 nascent transcript.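 Also: robust z of luciferase light less the median z of siRNAs with the same seed.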 To be noted: TC32 Ewing sarcoma NR0B1-luc vs CMV-luc (EWS-FLI1 target promoter against control promoter), 48 h; screened at 20 nM (by protocol). The essentials: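 Three siRNAs per gene, each in a separate well at 20 nM, were transfected into TC32 cells bearing either reporter construct. Luminescence was measured two days on, and per-gene comparison relied on seed-corrected Z values.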
The sequence UCAGAGACCAGCUGUUUCU against IGSF23 displayed a seed-corrected z-score of -0.0662. UACAUCUCCAGGGUCAGCG against CALY gave a seed-corrected z-score of -0.514. The sequence UAUUUCACAACAGGCACCG against MYO1C had a seed-corrected z-score of -2.29. As for UUAGCAUCUGCAGCAUUCU against RBMY2DP, the seed-corrected z-score is -0.255.

UUUGAUAUUCAUAACGAUC against N4BP2L2: the seed-corrected z-score was found to be 0.28. AUUGAUGUCAAUCACAUGC against PCDHGA3 yielded a seed-corrected z-score of -0.895.

In turn, UCUCUUUUAGGUGGUUUGG against RNPS1P1 showed a seed-corrected z-score of -2.12. Turning to UCUUUGACAAGGACCCUUC against G2E3, the seed-corrected z-score was found to be 1.23. In turn, UGAUUAGUCACCAAAGUCC against ATF7IP had a seed-corrected z-score of -1.24. UCCUUGGUCACUGUCGCUC against KLF7: the seed-corrected z-score turned out to be -0.201. The figure for UUCAUUUAAAUUCUAACAC against SYNC is 0.372; for UAGUUGUCCUGGUCGGAGC against LY6E it is -2.61. For UAUUGAAUGAUGUGGAGUC against PTCD2, the seed-corrected z-score is 0.667. As to AAUGUUGUAGUUGAUUAGC against CCDC178, the seed-corrected z-score came out at -0.836. AAUCUCAUGAGUUGCAACC against MMP26 returned a seed-corrected z-score of -0.158. In turn, AAGGGUAUUGGGAUUGAGC against MAP3K13 came in with a seed-corrected z-score of 0.023.

Sequence UACUGACUCCUUGUAUGCC against CSTF2T had a seed-corrected z-score of 0.0375.

For the sequence UCCGUGAGAACUCAUAAGG against TG, the seed-corrected z-score was -0.13. In turn, UUCUGAGCAGGUUCUACUG against SGOL1 gave a seed-corrected z-score of -2.98. With UGUAUCUCGAUCUUCACCG against STRN, the seed-corrected z-score was determined as -0.0881. For the sequence UCUGUAAACAGCUUGAUGA against GLP1R, the seed-corrected z-score was -0.289. Sequence UUCAAUUCUACUGAUCAUC against CSNK1A1 gave a seed-corrected z-score of 0.146.

The sequence AAUGUGCUUAGCGCAGGUG against LINC01530 displayed a seed-corrected z-score of 0.0903.

On to UUAAUCGGCACAGCUGUUC against RSBN1, for which the seed-corrected z-score was -0.543. Consider UUUAUAAAGAGGGUGGAUC against SGCB, for which the seed-corrected z-score is -0.0761. The same measure for UUGUUGACCAUAGCUACUC against EWSR1: -4.01. Consider UCUGGAAUUUGGGUUGAUG against C1orf105, for which the seed-corrected z-score was -0.114. For UCUACUGUCAUUGAGACCA against SNRPB, the seed-corrected z-score was -2.67.

As for AAUGUUUCCCACAUGGAUG against SMARCB1, the seed-corrected z-score was -1.85. Turning to AAGCAUGUUGGUAACCUCG against PLA2G3, the seed-corrected z-score was -2.04. In turn, UUCUAAACAACUCUUGGAC against RPUSD4 had a seed-corrected z-score of -0.962.

Sequence UUCCGAAUGGAAACUCUGG against BCL7C gave a seed-corrected z-score of 0.615. UCAUCAUCUAAUAAAGUCC against MRO displayed a seed-corrected z-score of -3.11. The sequence UUUCUGUCCAGGAAAUCUC against RWDD4 registered a seed-corrected z-score of -0.311. The figure for UGCUCUAUCUCUGUCAGGG against RORC is 0.626; for UGACAUACUUCGUAAGUCC against ERLEC1 it is 0.555. AAUAUCCCAAUGUUCAUGC against FHDC1 came in with a seed-corrected z-score of -2.13. The sequence AUGGAGACAAGUUACCUGU against DCX showed a seed-corrected z-score of -1.34.

As to UUUCUUACCAUAGUUGUCC against TCF7L1, the seed-corrected z-score is 0.0239. With UACUUAACCGGGAAGCUAC against NUMB, the seed-corrected z-score is -0.172. For UUGGUAUUAUAACAGAUCC against ELMOD1, the seed-corrected z-score was -9.

Take AAUAAGACUCCUAAAAUCC against OR2A25: the seed-corrected z-score is -2.04. The figure for UUCACGGUCACAUUGCGCG against MAG is -0.22; for UAUAGGCCUUCUACAUUGC against ROM1 it is 1.12. In the case of UCUGUAACAUGCGGAGUUC against M1AP, the seed-corrected z-score is -0.631.

As to UGGUUGUUAAAGGUCAUGG against HIPK2, the seed-corrected z-score was -2.07. The same measure for UGACGAAAUAGUAGAAGUG against MOB3A: -0.387; for UCAGUUGUUACGCAAGGUG against PI16: -0.652. The figure for UUAUCGUCAUGGUAAACAC against GXYLT1 is 0.378; for UGAGCAAGGUCUCCAAUCC against SH3RF3 it is -0.33; for UUCUUACCAGUGUUGAUGG against KIF11 it is -2.21. Take UUCAGGGUAAGGUGGAUGG against UBD: the seed-corrected z-score was 0.588.

Turning to UGUUUGACCAUUCCGUAUC against VRK1, the seed-corrected z-score is 0.29. With UGUUGGAUAAGGUUAGAAC against ZNF34, the seed-corrected z-score was 0.0223. UUCUUUAAGUCAAAGUUUC against FEZF2: the seed-corrected z-score stood at -1.32. UCUCCAAGAAGUUCACUGG against SOX6 gave a seed-corrected z-score of 0.406. The sequence ACUGUUCCCAACAAGGUCC against UBXN4 yielded a seed-corrected z-score of 1.66. UAUAUCAUUAAGCAAUGCC against SF3B1: the seed-corrected z-score was -3.22.

UCCUCCCUAACAAAUAGGC against NUDT16 showed a seed-corrected z-score of -0.295.

UCUCUUAUGCAGCUUGUGG against SPTBN4 returned a seed-corrected z-score of 0.43.

In turn, UAGUUGUCGACGAGCACGC against MUC5AC gave a seed-corrected z-score of -2.79. For the sequence UUCGUAUUCAACUGACUGC against TCP11L1, the seed-corrected z-score was 1.06. The sequence AUCUGUCCAAGACAUUUGC against CHRNA7 yielded a seed-corrected z-score of -1.18. AAGGGUAUCUGAGUCCUUG against RC3H2 displayed a seed-corrected z-score of -0.0262. With AUGAUGUUCACGAUGAUGG against SYT7, the seed-corrected z-score is -2.72. UCUCGGAUCAUGAUGUUGU against PIK3CD had a seed-corrected z-score of 0.452. The figure for AGUAGAAAGACCAUGCUUG against TUBB2A is 0.712.

In turn, UUCGAAUAGUAGAAAGUCG against ABCB5 gave a seed-corrected z-score of 0.0668.

For the sequence ACAAUGUAUACUGUAGUCC against CDHR2, the seed-corrected z-score came out at 0.247. Regarding UUCUUCAUCAGAUGGUUCC against SF3B2, the seed-corrected z-score is -3.21. In turn, UCUGGAGUUCUCAUUAGAC against IRF7 showed a seed-corrected z-score of 0.205. Sequence UAACUUGUUUGUUUACAAC against RPL21P62 returned a seed-corrected z-score of -3.04. The figure for AGACUGAUGGUAGUGGUGG against PRRT1 is -0.57; for UACGGUUCUUCCUGGUUGG against C1QA it is 1.29. In turn, UGAGUAAACAGCCUCAGUC against CMIP came in with a seed-corrected z-score of -0.223. For the sequence UUCGGUGUCAAUAACUGUG against BCAS3, the seed-corrected z-score was -1.77. The same measure for UAGCUUGAUAAUAACCAGC against EMC8: 0.529; for UACAUGUCAAAUGAGCUCC against KIR2DL5B: -2.25; for UCUAUGGGCAGUGGCAUCU against GOLGA2P10: -1.07. The same measure for UCAUAAGUGACAAGGCUGC against DCTN2: -0.548; for UUGCAUUUUAUCACAGUAG against LY96: -0.122. AACCAUACUACAGUCAAUC against TIMM17A yielded a seed-corrected z-score of 0.0529. UUCAGCACAGAGAAAUUCG against SHISA2 returned a seed-corrected z-score of 1.31.

Consider AACAGCUCUCUGGUAAGCG against RPS23P8, for which the seed-corrected z-score stood at -0.758.

Sequence UCAGUUUCCUCGCCGACUC against SH3BP5L registered a seed-corrected z-score of -2.66. On to AGUGGAACAAGAUCUCAGU against NOL6, for which the seed-corrected z-score is 0.803. Turning to UACGAUCAUUGCACUGUCC against FBN1, the seed-corrected z-score was -0.21. Take UCCCAUUGAAAGCAUAUCC against TSHR: the seed-corrected z-score was -1.47. The same measure for AGUCUUAUCAGCACCCUUU against MTPN: -11.9; for UUUCCAACAUGAUCCACUG against TM2D2: 0.00525. UUCCAGGAUACUUUAAUCC against PON1 showed a seed-corrected z-score of -0.178. For the sequence UUCGAUUGAAAGAAGGCCU against MYOZ1, the seed-corrected z-score is -0.336. The sequence AACUUUACCAGUCACACUC against SMNDC1 displayed a seed-corrected z-score of -2.31. Consider UUCUGUAUUCUUCAGCGUG against OR4C16, for which the seed-corrected z-score amounted to -0.379. On to UUAGAAAUGCAAAUAAACU against TMSB15A, for which the seed-corrected z-score is 0.478. The figure for UUAUACACGAGGAAGAUGU against TMEM169 is -0.406. Consider UUCUUAGCUCCCACGAUCC against ZNF512, for which the seed-corrected z-score was 0.51. UAUUUGUAGCCCAAGAAGG against YIF1B yielded a seed-corrected z-score of 0.101. As for UUCUUUAGACUGUCCAGCG against KLHL6, the seed-corrected z-score is -2.04. For AAUAGAUUCAACAAGGGUG against BCL10, the seed-corrected z-score was 1.13. On to UUCUUGUAGUCCUCUAGGC against FZD8, for which the seed-corrected z-score was 0.236. As for UACUCGGUAAAUGUACUGG against ADH7, the seed-corrected z-score stood at 0.328. In turn, UUUGUGCUGCUUGUUCUCG against ADCK3 came in with a seed-corrected z-score of -1. With UUAGUUCCCAAGUACUAUC against CHD9, the seed-corrected z-score was 0.856. As to UAGGUCAAGAUAACCAUGC against OR8K1, the seed-corrected z-score was -13.9. In the case of UCACUGUGCAUUUCUCCAC against GUCD1, the seed-corrected z-score is 0.93. Regarding UAAUUUCAAGCCGAUCUUC against EIF3H, the seed-corrected z-score was -1.14. UAUUAGACAGAACUCUUGG against TNRC6C yielded a seed-corrected z-score of -14.8. UCAGAGUUGGUGACUAUGC against MUC21 showed a seed-corrected z-score of 0.222. In turn, ACUAGAACAAUCUGCAUCC against ZBTB1 yielded a seed-corrected z-score of 0.122.

In the case of UCUCAUCCAGGUACCAGCC against FTCD, the seed-corrected z-score is -0.292. The sequence UUUCGGAUGAGCACGCAGC against APRT came in with a seed-corrected z-score of -0.0241. The sequence UCAUUGAAGUGCUUAGUGG against RASGRF1 registered a seed-corrected z-score of -0.277.

The sequence UCAGGUGCAAUUGGGAGCU against TCEB1P3 came in with a seed-corrected z-score of -2.71. UGAUCGUACAGGUGCAUCG against IL1B: the seed-corrected z-score turned out to be -0.147. The sequence AAGUUGAAGAUAAGAGUCC against C11orf63 gave a seed-corrected z-score of -0.178. As for UCUGGUUUUAGUAUUCUUA against NBEAL1, the seed-corrected z-score worked out at -0.389. As to UUCGUUCACGGCUAUGACC against CHL1, the seed-corrected z-score stood at 0.202.

Turning to UUCAAUGCAAGCAAGCUUG against OR4L1, the seed-corrected z-score turned out to be 0.45.

UUGUCUAAUGGUAAAGUGC against LDB2 yielded a seed-corrected z-score of -0.144. The same measure for CUGCUUCUGAGCGUUUGCG against MED14OS: -2.09; for UUUCGCUAAGCUGCUCUUC against AQP9: -0.131. The sequence UUUCUGUUCUUACAGGUGG against SRSF5 returned a seed-corrected z-score of -1.33. For UUACUAGCUCCGGUGGCAC against KCNK4, the seed-corrected z-score is -0.0516.

In turn, UCUUCGAGUGAGUCAAUGC against C10orf12 showed a seed-corrected z-score of -0.0711. As to UUUGCUAUCAGGGAACAUC against SPRR2B, the seed-corrected z-score came to -0.452.

Consider AAUCUGAGAACAGACCGUG against MXD4, for which the seed-corrected z-score was determined as 1.77. In turn, AAAGUUCUCGAAAUGCUUC against GLOD4 had a seed-corrected z-score of -0.0199. Consider UCACUGUUUACUUAGCGCU against HIST1H2BJ, for which the seed-corrected z-score is 1.62. Sequence AUAGCCUCCAGUCCAAUUG against TM2D3 yielded a seed-corrected z-score of -2.03. AACGAUUUUAUCCAAAAUG against FBXO25 returned a seed-corrected z-score of 0.881. Consider UCAUGUGGCAUUUCUGGGA against LOC642852, for which the seed-corrected z-score was -2.43. As to AAAGCGAGCACUGCGGAUC against CCDC102A, the seed-corrected z-score was -0.304.
